Source: PubChem (National Center for Advancing Translational Sciences (NCATS))
TGFb inhibitor – inhibitors of TGF-b signaling; HepG2 CAGA-GFP TGF-b/SMAD3 reporter, GFP fluorescence, 18 h; TGF-beta stimulated, 500 pg/mL final; Potency, µM (series often up to 46.1 µM), for inactives: top-dose activity, negative = inhibition, usual class: inhibitors; actives 1.2% (n = 410,000); AID 588855; further: on the % scale 0 is the no-effect control and ±100 the full control effect; nearly all actives have a fitted effect of over 65% in size
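Read-out: total well GFP (ex488/em500-530) summed from mean per-cell fluorescence. Cells: HEPG2 CAGA-GFP, 1% FBS DMEM, 18 h at 37 degrees C with 500 pg/mL final TGF-beta. Unstimulated wells served as the full-inhibition control; stimulated DMSO wells = 0%.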
S2 tox – viability counter-screen for ATXN expression inhibitors; S2 cells (HEK-293 line with an ATXN2-luciferase reporter) viability, CellTiter-Fluor protease fluorescence, 24 h; Potency, µM (highest dose often 56.7 µM), usual class: cytotoxic; actives 0.49% (n = 400,000); AID 651635; further: nearly all actives have a fitted effect of over 40% in size
ATXN2 expr inh – inhibitors of ATXN2 expression; HEK-293 ATXN2-luciferase reporter, luminescence, 24 h; Potency, µM (doses to about 57 µM), for inactives: at the top dose activity change, negative = inhibition, actives largely listed as inhibitors; actives 0.72% (n = 360,000); further: on the % scale 0 is the no-effect control and ±100 the full control effect; nearly all actives have a fitted effect of over 55% in size
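qHTS (up to 57 uM final) was run with 24 h compound exposure of reporter cells at 37 °C. Each well was multiplexed: SteadyGlo luminescence measured ATXN2-luciferase expression after a fluorogenic Gly-Phe-AFC viability readout (25 uM final).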
TDP1 cell noCPT – qHTS for Inhibitors of human tyrosyl-DNA phosphodiesterase 1 (TDP1): qHTS in cells in absence of CPT. DT40 Tdp1-/- hTDP1 cells, no CPT, ATP luminescence, 48 h. Potency, µM (highest dose often 46.2 µM), for inactives: at the top dose activity change, negative = growth inhibition, usual class: inhibitors. actives 15% (n = 420,000). AID 686978, 2013; further: on the % scale 0 is the no-effect control and ±100 the full control effect; nearly all actives have a fitted effect of over 55% in size
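Growth kinetics read by CellTiter-Glo luminescence after ≥48 hr at 37 °C. Cells: DT40 Tdp1-/- stably carrying human TDP1, 400 per well, compound exposure in the absence of CPT (DMSO vehicle).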
HepG2 tox – counter-screen for TGF-b inhibitors: cytotoxicity in HepG2 cells. HepG2 CAGA-GFP viability, ATP luminescence, 18 h. Potency, µM (titrated, usually from 46.1 µM), for the others: top-dose activity change, negative = cytotoxicity, most hits filed as cytotoxic. actives 0.76% (n = 410,000). AID 588856
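HepG2 CAGA-GFP cells (1000/well, DMEM with 1% FBS) received compound, then TGF-beta at 500 pg/mL final, and were incubated 18 hours at 37 degrees C. Viability was read by CellTiter-Glo luminescence. Media-only wells were set as complete cell-killing and DMSO as no toxicity.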
DT40 TDP1 CPT – DT40-hTDP1 cell growth loss with CPT; actives 12% (n = 420,000); Potency, µM (top dose mostly 46.2 µM), without a hit: at the highest dose activity change, negative = growth inhibition, actives largely listed as inhibitors; chicken DT40 Tdp1-/-;hTDP1 cells + 20 nM CPT, ATP luminescence, 48 h; AID 686979; further: on the % scale 0 is the no-effect control and ±100 the full control effect; nearly all actives have a fitted effect of over 55% in size
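Chicken DT40 Tdp1-/- cells complemented with human TDP1, 400 cells/well, exposed to compounds plus 20 nM camptothecin for at least 48 h at 37 C; viability read as ATP content by CellTiter-Glo luminescence.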
* = called active by the depositor; [ ] = another dose, or the depositor's remark. Rows were chosen to be rich in hits. Some 17% of all compounds tested hit in one or more screens of this group. The call rests on the fitted dose curve; in most records, active means well fitted curve in the direction sought with a large enough effect; inconclusive means small, poorly fitted or top-dose-only effect, or another doubt; inactive means no such curve, though single readings can be large; an effect the other way counts as inactive or inconclusive. Potency means the concentration at half of the fitted maximal effect.

Results for C=CCNc1cc(F)ccc1S(=O)(=O)NCC=C ?
TGFb inhibitor: -3%; S2 tox: inactive; ATXN2 expr inh: -4%; TDP1 cell noCPT: -13%; HepG2 tox: -2%; DT40 TDP1 CPT: 1%

How did Cn1c(=O)c2c(nc(CN3CCN(c4ccccc4F)CC3)n2Cc2ccc(F)cc2)n(C)c1=O do in these assays?
TGFb inhibitor: -19%; S2 tox: inactive; ATXN2 expr inh: 0%; TDP1 cell noCPT: 10µM*; HepG2 tox: -30%; DT40 TDP1 CPT: 10µM*

How did CCOC(=O)C1CCN(C(=O)c2cc3c(C)cc(C)cc3[nH]2)CC1 do in these assays?
TGFb inhibitor: 3%; S2 tox: inactive; TDP1 cell noCPT: inconclusive; HepG2 tox: 2%; DT40 TDP1 CPT: -20%

What do the screens show for `CNC(=O)c1c(NC(=O)c2ccc(S(=O)(=O)N3CCC(C)CC3)cc2)sc2c1CCC2`?
TGFb inhibitor: -22%; TDP1 cell noCPT: 23µM*; HepG2 tox: -5%; DT40 TDP1 CPT: inconclusive

How did Cc1ccc(NC(=O)COc2cccc(C)c2C)cc1S(=O)(=O)N1CCCCCC1 do in these assays?
TGFb inhibitor: inconclusive; S2 tox: inactive; ATXN2 expr inh: -18%; TDP1 cell noCPT: 18µM*; HepG2 tox: 2%; DT40 TDP1 CPT: inconclusive

What do the screens show for `O=C(NCC1CCC2(CCN(Cc3cc4ccccc4o3)CC2)O1)c1ccccc1` (stereo not given)?
S2 tox: inactive; TDP1 cell noCPT: -12%; DT40 TDP1 CPT: 10%[9.04 µM]

Results for Cc1cccc(C(=O)NCC(=O)NCCCSc2ccccc2)c1 ?
TGFb inhibitor: -8%; S2 tox: inconclusive; ATXN2 expr inh: -12%; TDP1 cell noCPT: inconclusive; HepG2 tox: -13%; DT40 TDP1 CPT: inconclusive

How did COc1ccc(N(C(=O)c2ccco2)C(C(=O)NC2CCCC2)c2ccncc2)cc1 (stereo not given) do in these assays?
TGFb inhibitor: 3%; S2 tox: inactive; ATXN2 expr inh: 2%; TDP1 cell noCPT: -16%; HepG2 tox: -6%; DT40 TDP1 CPT: 4%

Results for CC(C)OC(=O)CSc1nc(N)c(C#N)cc1C#N ?
TGFb inhibitor: 1%; S2 tox: inactive; ATXN2 expr inh: 5%; TDP1 cell noCPT: inconclusive; HepG2 tox: 11%; DT40 TDP1 CPT: 1%

How did O=C1/C(=C\c2ccc(O)c(O)c2)N=C2CCCCCN12 do in these assays?
TGFb inhibitor: 31%; S2 tox: inactive; ATXN2 expr inh: 44%; TDP1 cell noCPT: inconclusive; HepG2 tox: 6%; DT40 TDP1 CPT: 23µM*

What do the screens show for `COc1ccc([N+](=O)[O-])cc1NS(=O)(=O)c1ccc(C(=O)N2CCCC2)cc1`?
TGFb inhibitor: -14%; S2 tox: inactive; ATXN2 expr inh: -8%; TDP1 cell noCPT: -13%; HepG2 tox: -57%; DT40 TDP1 CPT: -18%

What do the screens show for `Cc1ccc(-c2cnc3n2CCCCC3)cc1`?
TGFb inhibitor: -1%; S2 tox: inactive; TDP1 cell noCPT: 26µM*; HepG2 tox: 6%; DT40 TDP1 CPT: inconclusive

What do the screens show for `Cc1ccc(OCCCCn2ccnc2C)c(C)c1`?
TGFb inhibitor: inconclusive; S2 tox: inconclusive; ATXN2 expr inh: -16%; TDP1 cell noCPT: inconclusive; HepG2 tox: -9%; DT40 TDP1 CPT: inconclusive

How did COc1ccccc1CNC(=O)C1CCN(S(=O)(=O)c2c(C)noc2/C=C/c2cccs2)CC1 do in these assays?
TGFb inhibitor: -9%; TDP1 cell noCPT: 18µM*; HepG2 tox: -23%; DT40 TDP1 CPT: 18µM*

What do the screens show for `COc1ccc(CNc2ncnc3sccc23)cc1OC`?
TGFb inhibitor: 4%; S2 tox: inactive; ATXN2 expr inh: -21%; TDP1 cell noCPT: 7.3µM*; HepG2 tox: 5%; DT40 TDP1 CPT: 8.2µM*

What do the screens show for `CCc1ccc2nc(NC(=O)c3ccc(N4C(=O)CCC4=O)cc3)sc2c1`?
TGFb inhibitor: 1%; S2 tox: inactive; ATXN2 expr inh: 18%; TDP1 cell noCPT: -11%; HepG2 tox: 3%; DT40 TDP1 CPT: -27%

How did CCC(CO)NCc1ccc(OCC(O)c2ccccc2)c(OC)c1 (stereo not given) do in these assays?
TGFb inhibitor: -3%; S2 tox: inconclusive; ATXN2 expr inh: -22%; TDP1 cell noCPT: 13%; HepG2 tox: -32%; DT40 TDP1 CPT: 6%

Results for COc1ccc(C2CC(c3ccc(OC)c(OC)c3)=NN2S(C)(=O)=O)cc1 (stereo not given) ?
TGFb inhibitor: -21%; S2 tox: inactive; ATXN2 expr inh: 45%; TDP1 cell noCPT: inconclusive; HepG2 tox: -22%; DT40 TDP1 CPT: 18µM*

How did COc1ccc(-c2noc(N3CCC(C(=O)N4CCN(c5cccc(OC)c5)CC4)CC3)n2)cc1 do in these assays?
TGFb inhibitor: -2%; TDP1 cell noCPT: 3.3µM*; HepG2 tox: 1%; DT40 TDP1 CPT: 6.5µM*

Results for CCOc1ccc(OCCC(=O)N(CCC2=CCCCC2)c2c(N)n(Cc3ccccc3)c(=O)[nH]c2=O)cc1 ?
TGFb inhibitor: 0%; S2 tox: inactive; ATXN2 expr inh: -8%; TDP1 cell noCPT: inconclusive; HepG2 tox: -59%; DT40 TDP1 CPT: 16µM*

What do the screens show for `COCc1cc(=O)[nH]c(Nc2nc(C)c3ccccc3n2)n1`?
TGFb inhibitor: 1%; S2 tox: inactive; ATXN2 expr inh: 107%; TDP1 cell noCPT: 16µM*; HepG2 tox: 0%; DT40 TDP1 CPT: 21µM*

How did COc1ccc(C(=O)Nc2ccc(NC(=O)c3ccccn3)cn2)cc1 do in these assays?
TGFb inhibitor: 3%; S2 tox: inactive; ATXN2 expr inh: -7%; TDP1 cell noCPT: -20%; HepG2 tox: 4%; DT40 TDP1 CPT: -7%

What do the screens show for `CC1CC(C)CN(CC(C)(C)NS(=O)(=O)c2ccccc2)C1` (stereo not given)?
TGFb inhibitor: 0%; S2 tox: inactive; ATXN2 expr inh: -5%; TDP1 cell noCPT: -27%; HepG2 tox: -16%; DT40 TDP1 CPT: -16%

What do the screens show for `O=C(Nc1ccc(N2CCOCC2)cc1)c1cccc(S(=O)(=O)N2CCCCC2)c1`?
TGFb inhibitor: 0%; S2 tox: inactive; ATXN2 expr inh: -1%; TDP1 cell noCPT: 15µM*; HepG2 tox: 2%; DT40 TDP1 CPT: 15µM*
